HepG2 tox = HepG2 cytotoxicity, counter-screen for TGF-b inhibitors; HepG2 CAGA-GFP viability, ATP luminescence, 18 h; 0.76% of 410,000 active; Potency, µM (doses to about 46.1 µM), without a hit: at the highest dose activity change, negative = cytotoxicity, hits mostly cytotoxic
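CellTiter-Glo luminescence gave cytotoxicity after 18 hours at 37 degrees C. The cells were HepG2 CAGA-GFP in 1% FBS DMEM, stimulated with 500 pg/mL TGF-beta after compound addition. %Activity was normalised to no-cell wells (complete cell-killing) and DMSO (no toxicity), and curves were fitted and classified.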
DT40 TDP1 no CPT = qHTS for Inhibitors of human tyrosyl-DNA phosphodiesterase 1 (TDP1): qHTS in cells in absence of CPT; DT40 Tdp1-/- hTDP1 cells, no CPT, ATP luminescence, 48 h; Potency, µM (titrated, usually from 46.2 µM), without a hit: at the highest dose activity change, negative = growth inhibition, hits mostly inhibitors; 15% of 420,000 active; note: % is set by controls: 0 for no effect and ±100 for the full control effect; nearly all actives have a fitted effect of over 55% in size
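Cells were dispensed at 400 per well, compounds added by pin tool, plates incubated ≥48 hr at 37 °C, then CellTiter-Glo added for 30 min at room temperature before luminescence reading. Line: DT40 Tdp1-/- complemented with hTDP1; camptothecin omitted.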
HT1080-NT tox = kills 2HG-producing HT-1080-NT fibrosarcoma cells | Potency, µM (top dose mostly 46.1 µM), for inactives: at the highest dose activity, negative = less viability, hits mostly cytotoxic | AID 686970 | 1.6% of 360,000 active | HT-1080-NT fibrosarcoma viability, CellTiter-Glo ATP luminescence, 48 h;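 note: NT is the 2HG producing partner of a matched IDH1 knockdown line; 0% = DMSO-treated cells and -100% = media-only wells without cells; nearly all actives have a fitted effect of over 55% in size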
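Read-out is CellTiter-Glo luminescence after 10 minutes at room temperature, following 48 hours' compound treatment of HT-1080-NT cells (750 cells/well, RPMI, 5% FBS, 37 degrees C).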
HT1080 IDH1KD tx = HT-1080 IDH1 knockdown cell toxicity (counter line); HT-1080 IDH1 knockdown viability, ATP luminescence, 48 h; Potency, µM (titrated, usually from 46.1 µM), inactives show top-dose activity, negative = toxicity, most hits filed as cytotoxic; 2% of 360,000 active;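 note: 0% = DMSO wells and -100% = cell-free medium wells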
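IDH1KD HT-1080 cells, 750/well, RPMI + 5% FBS; compound pinned after 2 h settling; 48 h, 37 °C; CellTiter-Glo luminescence; % activity normalised to DMSO and no-cell wells; curves fitted, classed by r2 and efficacy.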
DT40 TDP1 CPT = DT40-hTDP1 cell growth loss with CPT | chicken DT40 Tdp1-/-;hTDP1 cells + 20 nM CPT, ATP luminescence, 48 h | Potency, µM (titrated, usually from 46.2 µM), inactives show at the highest dose activity change, negative = growth inhibition, hits mostly inhibitors | 12% of 420,000 active; note: % is set by controls: 0 for no effect and ±100 for the full control effect; nearly all actives have a fitted effect of over 55% in size
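Chicken DT40 Tdp1-/- cells stably complemented with human TDP1 were seeded at 400 cells/well in medium containing 20 nM camptothecin, exposed to pin-transferred compounds, and grown at 37 °C for at least 48 hr. Viability was read as ATP luminescence.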
TGFb inhibitor = TGF-b pathway inhibition. HepG2 CAGA-GFP TGF-b/SMAD3 reporter, GFP fluorescence, 18 h; TGF-beta stimulated, 500 pg/mL final. Potency, µM (top dose mostly 46.1 µM), for the others: at the top dose activity, negative = inhibition, most hits filed as inhibitors. 1.2% of 410,000 active. AID 588855; note: % is set by controls: 0 for no effect and ±100 for the full control effect; nearly all actives have a fitted effect of over 65% in size
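Using HEPG2 CAGA-GFP reporter cells at 1000 cells/well, we pinned test compounds, stimulated with recombinant TGF-beta (500 pg/mL final) and measured total well GFP after 18 h.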
The depositor's hits bear a star; ? = inconclusive; . = not tested or not shown. Most compounds without a hit are left out; they make up all but 17% or so of the library. Calls come from the whole dose curve; as a rule, active = well fitted curve in the direction sought with a large enough effect; inconclusive = small, poorly fitted or top-dose-only effect, or another doubt; inactive = no such curve, though single readings can be large; an effect the other way counts as inactive or inconclusive. Potency is the fitted concentration of half-maximal effect.

SMILES | HepG2 tox | DT40 TDP1 no CPT | HT1080-NT tox | HT1080 IDH1KD tx | DT40 TDP1 CPT | TGFb inhibitor
Cc1cccc(CN2C(=O)[C@H]3Cc4c([nH]c5ccccc45)C(C)(C)N3C2=O)c1 | -28% | . | . | . | . | 11µM*
CCOC(=O)c1ccc(NC(=O)c2ccc3c(c2)C(=O)N(CC2CCCO2)C3=O)cc1 (configuration not stated) | 6% | 18µM* | -5% | -1% | ? | -20%
Cc1cccc(C)c1NC(=O)CSc1ncc2c(n1)-c1ccc(Cl)cc1N(Cc1ccccc1)S2(=O)=O | 5% | 16µM* | . | . | ? | 11%
COC(=O)c1ccc(-c2ccc(OC)c(C3C4C=CCC(C)C4C(=O)N3Cc3ccccc3)c2)cc1 (configuration not stated) | 10% | . | . | . | . | -1%
O=C(Nc1ccc(Br)cc1)C1CCCN1S(=O)(=O)c1ccc(F)cc1 (configuration not stated) | -31% | 15µM* | . | . | ? | .
COc1cc(C2c3c(-c4ccccc4O)n[nH]c3C(=O)N2CCO)ccc1OCc1ccccc1 (configuration not stated) | -18% | 26µM* | . | . | -28% | -25%
Cc1ccc(Nc2ccc(N3CCN(C(=O)c4cccc([N+](=O)[O-])c4)CC3)nn2)cc1 | 19% | 16µM* | . | . | ? | ?
CCC(C)(C)n1nnnc1CN1CCC(NC(=O)c2ccc(Br)cc2)CC1 | 7% | 21µM* | 2% | 1% | ? | -16%
CCOc1cc(C(=O)Nc2cc3c(cc2N2CCCC2)n(C)c(=O)c(=O)n3C)cc(OCC)c1OCC | -9% | -24% | . | . | -3% | ?
Cc1cc(=O)oc2cc(Oc3ccc([N+](=O)[O-])cc3[N+](=O)[O-])ccc12 | -3% | 4.6µM* | -2% | ? | 5.2µM* | 3%
CC(C)COc1ccc(CNC(=S)Nc2ccccc2)cc1Cl | 13µM* | 26µM* | -22% | ? | ? | 11µM*
CN(C)C(=O)c1ccc(NC(=O)c2cccc(S(=O)(=O)N3CCN(Cc4ccccc4)CC3)c2)cc1 | 0% | 18µM* | -5% | -7% | 15µM* | -14%
CC(C)(C)c1ccc(S(=O)(=O)c2cnc(SCC(=O)Nc3ccc4c(c3)OCCO4)[nH]c2=O)cc1 | -3% | 3% | . | . | -2% | ?
Cc1ccc(C2C=C(c3ccc(F)cc3)Nc3nc(CCCO)nn32)cc1 (configuration not stated) | -7% | ? | . | . | ? | -3%
CCOC(=O)C[n+]1c(C)sc2ccc(OC)cc21 | -16% | 8.2µM* | ? | ? | 8.2µM* | -7%
O=C(NCc1ccccn1)C1(C(F)(F)F)CC(CCCO)CCCO1 (configuration not stated) | -11% | . | . | . | . | 2%
O=C(N/N=C/c1ccc(Cl)cc1)c1sccc1OCc1ccc(F)cc1 | -18% | 1.3µM* | 2.6µM* | 1.3µM* | 1.2µM* | -19%
Cc1ccc(S(=O)(=O)N2CCN(c3nc(-c4cscn4)nc4ccccc34)CC2)cc1 | . | ? | -16% | 1% | ? | .
CCCN(C(=O)c1cc(S(=O)(=O)N(C)c2ccc(OCC)cc2)ccc1C)C1CCS(=O)(=O)C1 (configuration not stated) | 0% | 26µM* | -2% | -1% | ? | -6%
CC(=O)c1ccc(OC(C)C)c(Cc2c(O)nc(N)[nH]c2=O)c1 | -3% | -19% | 2% | -1% | -27% | 2%

Compound activity from PubChem.
